Experimental findings from PubChem BioAssay AID1851 (National Center for Advancing Translational Sciences (NCATS), 2009) are described below.

The AC50 is the concentration at which the activity in the assay is half-maximal.

Out of some 16,000 compounds screened, about 5,700 (36%) were called active. About 24% were inconclusive and are not listed. The call rests on the fitted dose curve; in most records, active means well fitted curve in the direction sought with a large enough effect; inconclusive means small, poorly fitted or top-dose-only effect, or effect the other way; inactive means no such curve, though single readings can be large or run the other way. Some of the results follow.
On the % scale 0 is the no-effect control and ±100 the full control effect.

This test deals with Cytochrome P450 1A2 (Homo sapiens) (UniProt P05177). The test is described as follows: Cytochrome panel assay with activity outcomes. Particulars: recombinant CYP, pro-luciferin dealkylation, luminescence, p450-cyp1a2; series mostly up to 57.1 µM; activity, negative = inhibition: at the top concentration. As to the method: The P450 gene superfamily is involved in the metabolism and clearance of xenobiotics. This assay used various human CYP P450 isozymes to measure the dealkylation of various pro-luciferin substrates to luciferin. The luciferin is then measured by luminescence after the addition of a luciferase detection reagent. Pro-luciferin substrate concentration in the assay was equal to its KM for its CYP P450 isozyme. Inhibitors and some substrates limit the production of luciferin, and decrease measured luminescence.
Cytochrome P450 1A2 (Homo sapiens), sequence (P05177 whole entry, looked up): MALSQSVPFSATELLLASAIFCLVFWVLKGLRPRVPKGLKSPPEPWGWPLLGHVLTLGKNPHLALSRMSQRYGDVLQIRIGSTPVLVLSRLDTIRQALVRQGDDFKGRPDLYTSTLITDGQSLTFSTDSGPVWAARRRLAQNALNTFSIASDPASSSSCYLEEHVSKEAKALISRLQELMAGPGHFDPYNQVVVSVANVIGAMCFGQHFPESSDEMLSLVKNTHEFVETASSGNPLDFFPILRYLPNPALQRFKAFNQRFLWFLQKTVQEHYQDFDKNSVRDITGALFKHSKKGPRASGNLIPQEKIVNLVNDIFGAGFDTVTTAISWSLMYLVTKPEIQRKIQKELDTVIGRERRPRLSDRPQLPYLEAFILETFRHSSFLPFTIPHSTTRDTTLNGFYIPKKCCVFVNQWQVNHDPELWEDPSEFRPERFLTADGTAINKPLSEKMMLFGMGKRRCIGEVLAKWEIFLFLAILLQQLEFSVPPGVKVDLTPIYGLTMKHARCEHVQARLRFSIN
NCGC Assay Protocol Summary:
1, Reagent, 2 uL, Isozyme and Pro-Luciferin
2, Library compounds, 23 nl, 40 uM to 0.24 nM dilution series
3, Controls, 23 nl, Isozyme specific inhibitor
4, Reagent, 2 uL, NADPH regeneration solution
5, Incubation time, 60 min, Isozyme specific temperature
6, Reagent, 4ul, Detection reagent
7, Incubation time, 20 min, Isozyme specific temperature
8, Detection, 1 sec, ViewLux luminescent read
The luciferase-based P450-GloTM Screening Systems were obtained from Promega (Madison, WI) for CYP 1A2 (V9770), CYP 2C9 (V9790), CYP2 C19 (V9880), CYP 2D6 (V9890), and CYP 3A4 Luciferin-PPXE (V9910) and were adapted for 1,536-well microplates and an automated protocol. The control compounds furafylline for 1A2 (F124), sulfaphenazole for CYP 2C9 (S0758), ketoconazole for CYP 2C19 (K1003), quinidine for 2D6 (Q3625), and ketoconazole for 3A4 (K1003) were purchased from Sigma Aldrich (St. Louis, MO). Recombinant P450 enzymes were obtained from baculovirus constructs expressed in insect cells (BD/Gentest).
Medium-binding white solid Kalypsys plates used. Mixtures kept on ice. 1A2: 10 nM 1A2, 100 uM Luc-ME, 100 mM KPO4; 2C9: 10 nM 2C9, 100 uM Luc-H, 25 mM KPO4; 2C19: 5 nM 2C19, 10 uM Luc-H EGE, 50 mM KPO4; 2D6: 5 nM 2D6, 30 uM Luc-ME EGE, 100 mM KPO4; 3A4: 10 nM, 25 uM Luc-PPXE. All amounts are reflected in their final concentration, working concentration is 2x.
NADPH regeneration solution: 1.3 mM NADP+, 3.3 mM glucose-6-phosphate, 3.3 mM MgCl2, 0.4 U/mL glucose-6-phosphate dehydrogenase for all isozymes, 200 mM KPO4 for 3A4. Mixture prepared at RT but kept on ice during automated run.
RT incubation in auxilliary plate hotel for 1A2, 2D6, and 3A4; 37C for 2C9 and 2C19.
Keywords: P450, CYP1A2, CYP2C19, CYP2C9, CYP2D6, CYP3A4, Luciferase, MLSMR, MLSCN, NIH Roadmap, qHTS, NCGC
Turning to `COc1ccccc1-c1cc(Nc2ccc(F)cc2)ncn1`, the AC50 was 2000 nM (active).

On to `O=C(O)/C=C\c1c2ccc(=O)c(O)c-2oc2c(O)c(O)ccc12`, for which the activity, negative = inhibition is -19.8% [at 2.29 µM] (inactive).

On to `Cc1ccc(C)n1CCN1CCN(CC(=O)Nc2cc(C(F)(F)F)ccc2Cl)CC1`, for which the AC50 was 25100 nM (active).

Turning to `CC(=O)NCCNc1nc(-c2c(C)noc2C)nc2ccccc12`, the half-maximal activity concentration (AC50) is 1580 nM (active).

`CO[C@@H]1COC(=O)[C@@H](C)NC(=O)C/C=C\[C@@H](C)[C@H](NS(=O)(=O)c2ccc(C)cc2)COC(=O)[C@H](C)NC(=O)C/C=C\[C@H]1C`: the activity, negative = inhibition is 1.37% [at 11.4 µM] (inactive).

Consider `Fc1cccc(/C=N\N=C/c2cccc(F)c2)c1`, for which the concentration at half-maximal activity (AC50) was 200 nM (active).

Regarding `S=C(NCc1ccccn1)Nc1cccc(Cl)c1`, the concentration at half-maximal activity (AC50) is 2820 nM (active).

Consider `O=C(c1ccc2ncsc2c1)N1CCN(c2ccc(O)cc2)CC1`, for which the “activity, negative = inhibition” value is -16.1% (inactive).

As for `COc1ccc(-c2csc(NC(=O)CCn3cnc4ccccc4c3=O)n2)cc1OC`, the “activity, negative = inhibition” value was 1.57% (inactive).

As for `COc1cc(C2C(C#N)=C(N)N(Nc3ccccc3)C3=C2C(=O)CC(C)(C)C3)ccc1OCc1ccccc1` (stereo not drawn), the “activity, negative = inhibition” value was -22.4% (inactive).

Turning to `Clc1ccc2c(NC3CCC(N4CCCCC4)CC3)ccnc2c1` (stereo not drawn), the activity, negative = inhibition was -15.7% [at 2.29 µM] (inactive).

Take `O=C1CCCC=C1[C@@H](O)C1CCCCC1`: the activity, negative = inhibition was -1.29% [at 11.4 µM] (inactive).

As for `Clc1ccccc1-c1ccc2ncnc(NCCN3CCOCC3)c2c1`, the concentration at half-maximal activity (AC50) is 5010 nM (active).

On to `O=c1c(-c2ccc(F)cc2)nc2cnc(Oc3cccc(Cl)c3)nc2n1C1CC1`, for which the half-maximal activity concentration (AC50) was 316 nM (active).

As to `COc1ccc(C2/C(=C(/O)c3ccccc3)C(=O)C(=O)N2c2ccccn2)c(OC)c1` (stereo not drawn), the “activity, negative = inhibition” value was -28.1% (inactive).

Regarding `Cc1noc(C)c1-c1nc(Nc2ccncc2)c2ccccc2n1`, the AC50 is 100 nM (active).

In the case of `Cc1cnc(CNc2nc(-c3ccccc3Cl)nc3ccccc23)cn1`, the AC50 is 6310 nM (active).

For `S=C(Nc1ccc2c(c1)Cc1ccccc1-2)Nc1ccc2c(c1)Cc1ccccc1-2`, the AC50 is 200 nM (active).

For the molecule `C/C(=N/NC1=NCCN1)c1cn(C2=NCCN2)nc1C`, the activity, negative = inhibition is -13.9% [at 2.29 µM] (inactive).

On to `O=[N+]([O-])c1ccc(/C=N/n2c(COc3ccccc3)n[nH]c2=S)cc1`, for which the half-maximal activity concentration (AC50) is 2820 nM (active).

In the case of `Cc1cccc(CNc2nc(-c3cccc(NS(C)(=O)=O)c3)nc3ccccc23)c1`, the concentration at half-maximal activity (AC50) is 15800 nM (active).

Consider `COc1ccc(NC(=O)N2CCCC3(CCNCC3)C2)cc1`, for which the “activity, negative = inhibition” value is -1.6% (inactive).

On to `CCOCC(=O)Nc1cc(C(=O)Nc2ccccc2)ccc1Cl`, for which the half-maximal activity concentration (AC50) is 2510 nM (active).

As to `O=c1c2ccccc2nc2n1CC/C2=C\c1ccccc1[N+](=O)[O-]`, the concentration at half-maximal activity (AC50) is 3160 nM (active).

For the molecule `CCOC(OCC)P(=O)(O)CCCNCc1ccc(Cl)c(Cl)c1`, the “activity, negative = inhibition” value is -38% (inactive).

`CS(=O)(=O)Nc1cccc(-c2ccc3ncnc(NCCN4CCOCC4)c3c2)c1`: the concentration at half-maximal activity (AC50) is 25100 nM (active).

For the molecule `CSc1nc(Sc2cccc(Cl)c2)c2ccccc2n1`, the AC50 is 355 nM (active).

For the molecule `O=C(c1csnn1)N1CCC2(CC1)CCN(C(c1ccccc1)c1ccccc1)CC2`, the “activity, negative = inhibition” value was -12.1% (inactive).

Regarding `CC(=O)Nc1ccc(S(=O)(=O)NC(CC(=O)NCCCN2CCOCC2)C(C)C)cc1` (stereo not drawn), the “activity, negative = inhibition” value was 1.91% (inactive).

`CC(=O)SC[C@@H](Cc1ccccc1)C(=O)NCC(=O)OCc1ccccc1`: the half-maximal activity concentration (AC50) was 2510 nM (active).

In the case of `O=C(Nc1ccccc1)OCc1cc(-c2ccc(Cl)cc2)on1`, the AC50 was 562 nM (active).

Turning to `CCOC(=O)N/N=C1/C[C@@H](O)[C@@H](O)[C@@H]2[C@@H]3C(=O)N(c4cccc(Oc5ccccc5)c4)C(=O)[C@H]3CC[C@H]12`, the “activity, negative = inhibition” value was -3.4% [at 11.4 µM] (inactive).

Consider `C[N+]1(CCOc2ccc([N+](=O)[O-])cc2)CCOCC1`, for which the “activity, negative = inhibition” value was -1.1% (inactive).

On to `COc1ccc(C(=O)O/N=C/c2ccc(S(=O)c3ccc(Cl)cc3)nc2)cc1` (stereo not drawn), for which the “activity, negative = inhibition” value is -7.11% (inactive).

For `COc1ccccc1CNc1nc(-c2ccc(N(C)C)cc2)nc2ccccc12`, the AC50 was 2510 nM (active).

For the molecule `CC[C@H]1CC[C@H]2[C@@H]3CC=C4C[C@H](OC(C)=O)[C@@H](N)C[C@@]4(C)[C@H]3CC[C@@]12C`, the activity, negative = inhibition was -5.9% [at 11.4 µM] (inactive).

Consider `CCN1CCN(C(=O)N[C@H](C(=O)N[C@@H]2C(=O)N3[C@@H]2SC(C)(C)[C@@H]3C(=O)O)c2ccccc2)C(=O)C1=O`, for which the activity, negative = inhibition is -2.8% [at 25.6 µM] (inactive).

Take `NC(N)=N[C@H](CCC(=O)O)C(=O)O`: the “activity, negative = inhibition” value was -0.3% (inactive).

As for `COc1ccccc1NC(=O)CN1CCC(C(=O)c2ccc(F)cc2)CC1`, the “activity, negative = inhibition” value is -9.19% (inactive).

On to `Cc1ccc(C(=O)Cn2nnc3c(sc4nc5c(c(-c6ccccc6)c43)CCC5)c2=O)cc1`, for which the “activity, negative = inhibition” value was -16.3% (inactive).

With `O=S(=O)(c1cccc2c(I)cccc12)N1CCCNCC1`, the AC50 was 10000 nM (active).

For the molecule `CC1=C(C(=O)O)N2C(=O)[C@@H](NC(=O)[C@@H](N)C3=CCC=CC3)[C@@H]2SC1`, the “activity, negative = inhibition” value was -0.757% (inactive).

Consider `COc1ccc(/C=C(/C#N)C(=O)Nc2cc(C)ccc2C)cc1C(=O)O`, for which the “activity, negative = inhibition” value was -0.1% (inactive).

As to `N#C/C(=C\Nc1ccccn1)C(=O)c1ccco1`, the activity, negative = inhibition is -22.9% [at 11.4 µM] (inactive).

With `CCS(=O)(=O)N1CCC(C(=O)NCc2cccnc2)CC1`, the “activity, negative = inhibition” value is -1.47% (inactive).

For the molecule `CN(CCCNC(=O)C1CCC(=O)N1Cc1ccccc1Cl)c1ccccc1` (stereo not drawn), the “activity, negative = inhibition” value was -7.82% (inactive).

Turning to `CC(C)=CCC/C(C)=C/CO/N=C1/C[C@@H](O)[C@@H](O)[C@@H]2[C@@H]3C(=O)N(C[C@@H]4CCCO4)C(=O)[C@H]3CC[C@@H]12`, the activity, negative = inhibition is -6.43% [at 11.4 µM] (inactive).

On to `O=C(Nc1ccc(-c2cc3ccccc3oc2=O)c(Cl)c1)c1cccnc1`, for which the “activity, negative = inhibition” value was 13.8% (inactive).
